Broadly, the inhibition is the relative decrease from the control value, in per cent. By remaining activity is commonly meant the signal under treatment as a percentage of the control signal. Broadly, the AC50 is the concentration giving half of the maximal activity seen.

Assay [1] in a line: antimalarial activity against Dd2 strain (AID 2302;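 active means growth inhibition above 50% at the single 2 µM test dose, taken to imply half-maximal potency below 2 µM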;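 further: 0% = DMSO untreated growth and 100% = chloroquine plus artemisinin killed control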). Particulars: P. falciparum Dd2 in RBCs, LDH growth readout, 72 h; at 2 µM; stronger effect = higher value.
Assay [2] in a line: HepG2 cytotoxicity, primary screen, cytotoxicity control for P. falciparum antimalarial project, cell-based, ATP luminescence (AID 2303;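 active means inhibition above 50%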;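 further: 0% = DMSO wells and 100% = digitonin-killed cells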). Particulars: HepG2 viability, 24-48 h, at 10 µM, stronger effect = higher value.
For assay [3], the target named is L-lactate dehydrogenase (Plasmodium falciparum (isolate CDC / Honduras)) (UniProt Q27743). The assay is described as follows: PfLDH activity inhibition – cell lysate, 3D7 strain, counter-screen for P. falciparum growth inhibition project (AID 2304).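 Further: 0% = vehicle and 100% = reference inhibitor.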 Particulars: P. falciparum 3D7 crude extract, LDH APAD/NBT absorbance; at 2 µM; stronger effect = higher value. For orientation: The purpose of a counterscreen is to sort out artefacts and off-target activity.

Assay [4] can be described thus: inhibition of 3D7 malaria parasite growth – strain 3D7 (AID 2306).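 Further: 0% = DMSO wells and 100% = chloroquine plus artemisinin control wells.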 Particulars: P. falciparum 3D7 erythrocytic growth, LDH absorbance, 72 h; at 2 µM; stronger effect = higher value.
Assay [5] concerns the target Calcium-dependent protein kinase 1 (Plasmodium falciparum (isolate 3D7)) (UniProt P62344). As to the kind of experiment: PfCDPK1 kinase inhibitors, biochemical, TCAMS library (AID 1159585; cut-off not given, nearly all actives have IC50 up to about 0.98 µM;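 further: inhibitors leave more ATP so luminescence rises with inhibition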). Particulars: recombinant PfCDPK1, Kinase-Glo ATP depletion luminescence. (In general: Kinase-Glo reads ATP consumption through a luciferase reaction.)
The target in assay [6] is Plasmodium falciparum protein kinase 6 (PK6, PF3D7_1337100) (UniProt Q8IDW1). The assay is described as follows: PfPK6 kinase inhibitors, biochemical, TCAMS library (AID 1159586). Particulars: recombinant PfPK6, Kinase-Glo ATP depletion luminescence.
In assay [7] the target is Protein kinase 7 (PK7), Plasmodium falciparum 3D7 (PF3D7_0213400) (UniProt Q7YTF7). The assay is described as follows: inhibition of Plasmodium PK7 catalytic activity – biochemical, TCAMS antimalarial set, Kinase-Glo luminescence (AID 1159587). Particulars: recombinant PfPK7, Kinase-Glo ATP depletion luminescence.
Assay [8] addresses Calcium-dependent protein kinase 4 (Plasmodium falciparum (isolate 3D7)) (UniProt Q8IBS5). The assay is described as follows: PfCDPK4 kinase inhibitors, biochemical, TCAMS library (AID 1159588; cut-off not given, nearly all actives have IC50 up to about 0.91 µM). Particulars: recombinant PfCDPK4, Kinase-Glo ATP depletion luminescence.
A short description of assay [9]: sensitizers of A549 cells to miR-34 induction, primary screen, imaging, A549 dox-inducible miR-34, nuclei and caspase counts (AID 1347080;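 active means compounds whose cell count with miR-34 switched on is under 0.7 times the count with it off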). Particulars: A549 miR-34 inducible, Hoechst nuclei count, 48 h.
Assay [10] can be described thus: inhibitors of Cryptococcus chitosan production, flow cytometry, Cibacron Brilliant Red staining (AID 1347148).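 Further: compound exposure lasted three days at 37 degrees C.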 Particulars: Cryptococcus neoformans chitosan, stronger effect = lower value; at 10 µM unless noted. Background: In flow cytometry, cells or beads pass a laser one at a time.
In assay [11] the test system is Aerobactin synthetase IucA (Klebsiella pneumoniae). The assay is described as follows: IucA aerobactin synthetase inhibitors, biochemical, Tocris library, absorbance (AID 1345561).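 Further: 100% = enzyme without compound and 0% = no enzyme.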 Particulars: purified IucA enzyme assay, absorbance (OD) read-out; stronger effect = lower value;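 tested at 8 µM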.
Assay [12] in a line: viability rescue of complex I mutant cybrids, primary screen, cell-based, galactose medium, ATP luminescence (AID 1645843;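 active means z-score of at least 1.8 in each of two replicates, scored against plate mean and spread of sample wells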;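 further: positive z means more ATP and so rescue of galactose-driven cybrid death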). Particulars: complex I mutant cybrid cells, 72 h, stronger effect = higher value.
Assay [13] can be described thus: circadian clock period modulators, cell-based, LOPAC library, luminescence reporter (AID 2774).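 Further: values are relative to mean of DMSO wells on each plate.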 Particulars: circadian reporter cells, at 7 µM, actives lie on both sides.
Assay [14] concerns Hepatitis C virus NS3 helicase. As to the kind of experiment: HCV NS3 helicase inhibitors, primary screen, biochemical, fluorescence polarization, LOPAC1280 library (AID 687035; in the data active means inhibition above about 37%). Particulars: Purified HCV NS3 helicase, Cy5-dT15 ssDNA binding fluorescence polarization; stronger effect = higher value; concentration not given here.
Assay [15] can be described thus: Cy5 fluorescence quenching or enhancement artefacts, artefact control for HCV NS3 helicase inhibitor project, biochemical, LOPAC1280 (AID 687037). Particulars: Cy5-DNA-NS3h complex fluorescence interference counterscreen.
Assay [16] is described as follows: growth inhibition of DIPG glioma cells, dose response, cell-based, SU-DIPG-XIII, MIPE4.0, CellTiter-Glo, qHTS (AID 1347061; cut-off not given, nearly all actives have AC50 up to about 37 µM;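 further: cells exposed to compound for 48 hours before readout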). Particulars: SU-DIPG-XIII viability, CellTiter-Glo ATP luminescence.
Assay [17] in a line: growth inhibition of DIPG glioma cells, dose response, cell-based, JHH-DIPG-1, MIPE4.0, CellTiter-Glo, qHTS (AID 1347062; cut-off not given, nearly all actives have AC50 up to about 27 µM). Particulars: JHH-DIPG-1 viability, CellTiter-Glo ATP luminescence.
The nature of assay [18]: survival rescue of mitochondrial mutant cells in low glucose, primary screen, MELAS cybrids, Rieske KO mouse fibroblasts, CellTiter-Glo (AID 1508586;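 active means mean z-score across replicates of 1.96 or higher in either the MELAS or the Rieske mutant cell line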;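 further: z relative to plate mean and SD of compound and empty wells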).
Where [19] appears, read: stronger effect = lower value, cell number ratio, induced over uninduced.
Setting [20] is: measured here: relative caspase fold change +Dox/-Dox.
The mark [21] stands for this setting: measured here: total cells with miR-34 induction, stronger effect = lower value.
Setting [22] is: measured here: total cells without miR-34 induction.

Several values for one entry are separate records, joined by “and”; a condition that tells them apart may be missing. Identical values can stand only once. Results filed as inconclusive are left out. For some of these results: Entries with a potency or affinity are not part of this list. Activity calls are given as the source filed them. Unless noted, how the calls were made is not given here.

Chain of Calcium-dependent protein kinase 4 (Plasmodium falciparum (isolate 3D7)) (Q8IBS5 whole entry, looked up): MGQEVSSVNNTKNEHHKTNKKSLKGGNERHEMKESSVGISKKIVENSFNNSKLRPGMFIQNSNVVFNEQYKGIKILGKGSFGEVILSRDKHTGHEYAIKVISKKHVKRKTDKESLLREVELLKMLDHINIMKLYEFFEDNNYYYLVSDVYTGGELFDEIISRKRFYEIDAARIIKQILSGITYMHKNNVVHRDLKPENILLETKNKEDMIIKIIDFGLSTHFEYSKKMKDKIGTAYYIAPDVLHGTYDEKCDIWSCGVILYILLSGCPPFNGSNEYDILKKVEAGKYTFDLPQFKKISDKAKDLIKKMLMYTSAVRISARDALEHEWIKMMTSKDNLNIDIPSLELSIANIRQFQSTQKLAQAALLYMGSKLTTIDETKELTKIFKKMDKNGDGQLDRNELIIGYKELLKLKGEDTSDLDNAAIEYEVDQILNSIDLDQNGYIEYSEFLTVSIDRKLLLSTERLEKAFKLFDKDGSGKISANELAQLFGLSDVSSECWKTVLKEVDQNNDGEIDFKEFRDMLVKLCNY
Chain of Protein kinase 7 (PK7), Plasmodium falciparum 3D7 (PF3D7_0213400) (Q7YTF7 1-343): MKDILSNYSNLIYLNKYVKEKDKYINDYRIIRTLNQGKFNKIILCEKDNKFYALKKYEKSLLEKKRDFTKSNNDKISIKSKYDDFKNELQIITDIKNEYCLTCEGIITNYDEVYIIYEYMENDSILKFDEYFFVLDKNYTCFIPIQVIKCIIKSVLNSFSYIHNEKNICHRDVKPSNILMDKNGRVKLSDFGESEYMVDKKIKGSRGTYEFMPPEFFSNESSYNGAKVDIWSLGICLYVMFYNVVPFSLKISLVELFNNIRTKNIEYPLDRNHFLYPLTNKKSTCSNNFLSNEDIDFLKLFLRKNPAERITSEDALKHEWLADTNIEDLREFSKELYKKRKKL
Chain of Calcium-dependent protein kinase 1 (Plasmodium falciparum (isolate 3D7)) (P62344 whole entry, looked up): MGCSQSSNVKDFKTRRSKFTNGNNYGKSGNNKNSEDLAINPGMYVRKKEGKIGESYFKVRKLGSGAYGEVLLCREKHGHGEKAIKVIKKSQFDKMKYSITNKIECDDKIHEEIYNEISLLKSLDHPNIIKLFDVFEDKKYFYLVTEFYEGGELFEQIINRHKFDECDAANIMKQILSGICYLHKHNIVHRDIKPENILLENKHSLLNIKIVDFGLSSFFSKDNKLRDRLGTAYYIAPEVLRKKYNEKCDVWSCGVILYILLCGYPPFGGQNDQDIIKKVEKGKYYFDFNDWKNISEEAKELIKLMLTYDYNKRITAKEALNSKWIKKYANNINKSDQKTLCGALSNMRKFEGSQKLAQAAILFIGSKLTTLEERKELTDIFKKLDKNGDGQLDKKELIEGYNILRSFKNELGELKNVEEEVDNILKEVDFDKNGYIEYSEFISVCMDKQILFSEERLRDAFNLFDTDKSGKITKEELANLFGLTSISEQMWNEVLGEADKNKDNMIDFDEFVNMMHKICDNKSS
Chain of Plasmodium falciparum protein kinase 6 (PK6, PF3D7_1337100) (Q8IDW1 1-305): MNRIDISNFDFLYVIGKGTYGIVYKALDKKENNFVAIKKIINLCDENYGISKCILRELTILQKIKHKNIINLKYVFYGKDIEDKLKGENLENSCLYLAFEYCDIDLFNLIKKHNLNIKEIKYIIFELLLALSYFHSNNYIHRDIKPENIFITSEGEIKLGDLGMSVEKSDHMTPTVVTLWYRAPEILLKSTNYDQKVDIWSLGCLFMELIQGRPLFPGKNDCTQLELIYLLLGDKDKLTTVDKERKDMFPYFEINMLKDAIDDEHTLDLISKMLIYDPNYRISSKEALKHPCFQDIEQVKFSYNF
Chain of L-lactate dehydrogenase (Plasmodium falciparum (isolate CDC / Honduras)) (Q27743 whole entry, looked up): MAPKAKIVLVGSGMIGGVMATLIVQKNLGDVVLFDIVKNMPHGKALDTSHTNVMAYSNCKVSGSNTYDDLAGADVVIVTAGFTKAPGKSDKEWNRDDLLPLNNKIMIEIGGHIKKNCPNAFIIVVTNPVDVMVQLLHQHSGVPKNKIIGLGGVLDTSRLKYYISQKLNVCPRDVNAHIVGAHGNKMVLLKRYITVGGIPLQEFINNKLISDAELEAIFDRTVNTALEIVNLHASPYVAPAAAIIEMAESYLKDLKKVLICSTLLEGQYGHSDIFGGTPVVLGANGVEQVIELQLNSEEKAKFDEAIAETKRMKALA

Take `FC(F)(F)c1ccc2nccc(NN=Cc3ccc(Cl)cc3)c2c1`: the results for the growth inhibition in assay [1] and in [4] were 53% (active) and 102% (active), respectively. Also, the values for the inhibition in [2] and in assay [3] were 5% (inactive) and -2% (inactive), respectively. The result in assay [5], in assay [6], in assay [7] and in assay [8] was inactive.

In the case of `CCOc1ccc(-c2nc3ccc(-c4nc5ccc(N6CCN(C)CC6)cc5[nH]4)cc3[nH]2)cc1`, the growth inhibition in [1] is 99% (active); in assay [4], 100% (active). Besides, the inhibition in assay [2] is 16% (inactive); in [3], 1% (inactive). Further, the result in assay [5], in [6], in assay [7] and in [8] was inactive. Also, the values for the fold change in assay [9] (setting [19]) and in [9] (setting [20]) were 1.13 (inactive) and 0.41, respectively. Moreover, the cell count in assay [9] (setting [21]) stood at 805; in assay [9] (setting [22]) it was 711. The fold fluorescence in assay [10] is 1.62 [at 110.5 µM] (inactive).

Turning to `CCc1cc(I)c2c(c1)C(NCCCNc1cc(=O)c3ccccc3[nH]1)CCN2` (stereo not given), the growth inhibition was 32% (inactive) in assay [1] and 89% (active) in [4]. For the same compound, the values for the inhibition in [2] and in [3] were 19% (inactive) and -1% (inactive), respectively. Moreover, the outcome in assay [5], in assay [6], in [7] and in assay [8] was inactive.

Regarding `CS(=O)(=O)CCNCc1nc(-c2ccc3ncnc(Nc4ccc(OCc5cccc(F)c5)c(Cl)c4)c3c2)cs1`, the growth inhibition was 34% (inactive) in assay [1] and 98% (active) in assay [4]. The inhibition in assay [2] is 8% (inactive); in assay [3], -3% (inactive). Further, the outcome in assay [5], in assay [6], in [7] and in assay [8] was inactive. Further, the remaining activity in assay [11] was 122% (inactive). For the same compound, the fold change is 0.987 (inactive) in assay [9] (setting [19]) and 0.867 in [9] (setting [20]). For the same compound, the cell count in assay [9] (setting [21]) worked out at 7720; in assay [9] (setting [22]) it was 7820. In addition, the z-score in [12] was -0.46 (inactive).

`OC(CN1CCN(c2cccc(Cl)c2)CC1)C(c1ccccc1)c1ccccc1` (stereo not given): the results for the growth inhibition in assay [1] and in assay [4] were 4% (inactive) and 85% (active), respectively. In addition, the inhibition in assay [2] is -2% (inactive); in assay [3], -2% (inactive); in assay [14] it was -4% (inactive). Besides, the period change in assay [13] was -0.085 h (inactive). The fluorescence ratio (interference) in assay [15] is 0.9 (inactive). Also, the result in assay [5], in assay [6], in assay [7], in [8] and in [17] was inactive. For the same compound, the remaining activity in assay [11] was 112% (inactive). In assay [16], the AC50 is 23.5 µM (active). For the same compound, the fold change in [9] (setting [19]) was 0.897 (inactive) and 1 (inactive); in assay [9] (setting [20]), 0.676 and 0.73. The cell count is 8580 and 6630 in [9] (setting [21]); 9570 and 6630 in assay [9] (setting [22]). Further, the z-score in [18] (MELAS cybrid survival, CellTiter-Glo 48 h, stronger effect = higher value) was -0.304 (inactive); in assay [18] (Rieske KO mouse fibroblast survival, CellTiter-Glo 72 h), 0.565; in [12], -0.82 (inactive).

For `COc1cccc(-c2ccc3ccnc(N)c3c2)c1`, the growth inhibition is 93% (active) in assay [1] and 101% (active) in assay [4]. For the same compound, the figures for the inhibition in assay [2] and in [3] were 40% (inactive) and 0% (inactive), respectively. Besides, the outcome in assay [5], in [6], in assay [7] and in assay [8] was inactive.

Consider `CC1(C)C(=O)NC2=C1C(=O)C(=O)c1ccccc12`, for which the inhibition in [2] was -8% (inactive); in assay [3], 1% (inactive). In assay [4], the growth inhibition was 93% (active). For the same compound, the result in [5], in assay [6], in [7] and in assay [8] was inactive. In addition, the remaining activity in [11] was 80.1% (inactive). Also, the fold change is 0.672 (active) in assay [9] (setting [19]) and 1.77 in assay [9] (setting [20]). Further, the figures for the cell count in [9] (setting [21]) and in assay [9] (setting [22]) were 1170 and 1740, respectively. Also, the z-score in [12] is -0.705 (inactive).
